Out of some 350,000 compounds screened, about 2,300 (0.66%) were called active.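 Rule for the calls: active = mean inhibition of at least 50% after viability correction, with every replicate also passing that limit; inconclusive = mean reaches 50% but only one of two replicates passes; inactive = the rest.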 Many of the other results were omitted from the sample, so actives are more common in it than they were.
Assay: EWS/Fli-driven NR0B1 reporter inhibitors, primary screen, A673 cells, NR0B1 luciferase, luminescence, MLPCN library (AID 651661);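 note: firefly luciferase signal divided by Alamar Blue viability fluorescence both relative to DMSO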
Conditions: viability-normalised, at 12.6 µM, stronger effect = higher value

SMILES	inhibition
Cc1ccc(S(=O)(=O)CCC(=O)Nc2nnc(CC(C)C)s2)cc1	-2.4% (inactive)
COCC(=O)Nc1ccc2c(c1)C(=O)N(C)C[C@@H](OC)[C@@H](C)CN(CC1CCCCC1)[C@@H](C)CO2	-0.183% (inactive)
CCn1c(C)c(C)c2cc(C(=O)N3CCN(c4cccc(C)c4C)CC3)ccc21	5.16% (inactive)
Cc1cccc(-n2ncc(Cl)c(Cl)c2=O)c1	79.8% (active)
COC(=O)C1=C(C)N(Cc2ccc(C(F)(F)F)cc2)C(=NCc2ccc(C(F)(F)F)cc2)NC1c1cccc(Cl)c1 (centres undefined)	55.4% (active)
CCN1/C(=C\c2ccc3ccccc3[n+]2CC)Sc2cc(C)ccc21	56.7% (active)
Clc1cccc(-c2nc(NCC3CCCO3)c3ccccc3n2)c1 (centres undefined)	15.1% (inactive)
COc1ccc(/C=C/c2noc(-c3ccccc3OC(C)=O)n2)cc1	6.55% (inactive)
CC(C)CNC(=O)C(=O)Nc1ccc(N(C)C)cc1	-41.5% (inactive)
O=C(CC1CC1)N1[C@@H]2CN(S(=O)(=O)c3ccc(F)cc3)c3ccccc3[C@@H]2[C@@H]1CO	2.01% (inactive)
COc1ccc(-c2cc(NC=O)c3ncc(-c4cc(OC)c(OC)c(OC)c4)n3c2)c(OC)c1	52.4% (active)
COc1ccc(-c2cnc3c(c2)C(=O)N([C@@H](C)CO)C[C@H](C)[C@@H](CN(C)C(=O)C2CC2)O3)cc1	-4.94% (inactive)
Cc1csc(NC(=O)c2ccc(-c3ccc(Cl)cc3Cl)o2)n1	-14% (inactive)
C[C@@H]1CN([C@H](C)CO)C(=O)c2cc(C#Cc3cccc(F)c3)cnc2O[C@H]1CN(C)Cc1ccccn1	6.4% (inactive)
CC1(C(=O)NCC2CCOCC2)Cc2c(-c3cccc(C(N)=O)c3)ccnc2O1 (centres undefined)	0.349% (inactive)
Cc1noc(C)c1NC(=O)Nc1ccc2c(c1)CC(=O)N([C@H](C)CO)C[C@@H](C)[C@@H](CN(C)Cc1ccc(C(F)(F)F)cc1)O2	7.38% (inactive)
CCCC(=O)Nc1nc2ccc(NC(=O)c3c(F)c(F)c(OC)c(F)c3F)cc2s1	57.7% (active)
COc1cccc(-c2cnc3c(NC(C)=O)cc(-c4cc(F)ccc4OC)cn23)c1	41.5% (inactive)
COc1ccc(NC(=O)C2(C)Cc3c(-c4ccc(C(N)=O)cc4)ccnc3O2)cc1 (centres undefined)	9.42% (inactive)
CC(C)C(C)NC(=O)COc1nc2ccccc2nc1N(C)C1CCCCC1 (centres undefined)	6.59% (inactive)
C[C@@H]1CCCCO[C@@H](CN(C)C(=O)NC2CCCCC2)[C@@H](C)CN([C@H](C)CO)C(=O)c2cc(NC(=O)CCCCCC(=O)Nc3ccccc3N)ccc2O1	-0.378% (inactive)
C[C@H]1CN([C@@H](C)CO)C(=O)c2cc(C3=CCCC3)cnc2O[C@@H]1CN(C)Cc1cccnc1	-9.75% (inactive)
CCOC(=O)c1cccc(NC(=O)CCOc2ccccc2)c1	-49.3% (inactive)

SMILES	inhibition
COc1cccc2c1C(=O)c1c(O)c3c(c(O)c1C2=O)CC(O)(C(C)=NNC(=O)c1ccc(Cl)c(Cl)c1)CC3OC1CC(N)C(O)C(C)O1 (centres undefined)	63.6% (active)
C[C@@H]1CN([C@@H](C)CO)C(=O)CCCn2cc(nn2)CO[C@@H]1CN(C)Cc1cccc(O)c1	8.82% (inactive)
CC(C)NC(=O)N(C)C[C@H]1Oc2ccc(NC(=O)CCCCCC(=O)Nc3ccccc3N)cc2CC(=O)N([C@@H](C)CO)C[C@H]1C	-5.03% (inactive)
COCC(=O)Nc1ccc2c(c1)OC[C@@H](C)N(CCc1ccccc1)C[C@H](C)[C@@H](OC)CN(C)C2=O	53.4% (active)
O=C(NC[C@H]1CC[C@H]2[C@H](CN2Cc2cccc(Cl)c2)O1)C1CC1	5.25% (inactive)
CCCCCCCCn1c2c(c(=N)c3c1CCC3)CCCC2	55.8% (active)
CN1CCN(C(=O)C[C@H]2CC[C@H]3[C@H](COc4ccc(NC(=O)C5CC5)cc4C(=O)N3C)O2)CC1	0.362% (inactive)
CCOc1ccc(C(=O)NC(=S)Nc2ccc(N3CCOCC3)c(Cl)c2)cc1[N+](=O)[O-]	72% (active)
C[C@H]1CN([C@@H](C)CO)C(=O)Cc2cc(NC(=O)CCCCCC(=O)Nc3ccccc3N)ccc2O[C@@H]1CN(C)Cc1ccncc1	-9.64% (inactive)
CCNC(=O)Nc1ccc2c(c1)C(=O)N(C)[C@H]1CC[C@@H](CC(=O)N[C@H](C)c3ccccc3)O[C@@H]1CO2	0.627% (inactive)
CCOc1ccccc1N1CCN(C(=O)c2ccc3[nH]c(C)c(C)c3c2)CC1	55.9% (active)
C#CCNc1ccc(C(=O)OCC)cc1	-46.2% (inactive)
C[C@H](CO)N1C[C@H](C)[C@H](CN(C)CC2CCCCC2)OCCCC[C@H](C)Oc2ccc(NS(=O)(=O)c3ccc(F)cc3)cc2C1=O	-7.04% (inactive)
O=C(CCl)Nc1ccc(Sc2ccc(NC(=O)CCl)cc2)cc1	66.1% (active)
CC1(C(=O)Nc2cccnc2)Cc2c(-c3ccccc3)ccnc2O1 (centres undefined)	-3.3% (inactive)
N#C[C@@H]1[C@H](c2ccc(-c3cccnc3)cc2)[C@H](CO)N1C(=O)C1CC1	-1.35% (inactive)
CCC(=O)N1CC(=O)N2[C@@H](CO)[C@H](c3ccc(C#CC4CCCC4)cc3)[C@@H]2C1	56.6% (active)
COc1ccc(NC(=O)C2Cc3c(-c4ccc(Cl)cc4)ccnc3O2)cc1 (centres undefined)	-1.76% (inactive)
CC(CN1CCOCC1)OC(=O)c1ccc(Cl)cc1Cl (centres undefined)	-6.54% (inactive)
CN1C(=O)c2cc(NC(=O)C3CC3)ccc2OC[C@@H]2O[C@H](CC(=O)NCC3CCCCC3)CC[C@@H]21	6.23% (inactive)
CCCNC(=O)N1CC2(C1)[C@@H](c1ccccc1)[C@@H](CO)N2C(=O)CC1CC1	2.39% (inactive)
COC(=O)C(CC#Cc1ccc2c(c1)[C@]1(C(=O)N2)[C@H](c2ccc(O)cc2)N2[C@H](c3ccccc3)[C@H](c3ccccc3)OC(=O)[C@H]2[C@@H]1C(=O)NC[C@H](O)c1ccccc1)C(=O)OC	-4.53% (inactive)
C[C@@H]1CN([C@H](C)CO)C(=O)c2cc(NC(=O)C3CCCCC3)ccc2O[C@@H]1CN(C)CC1CCCCC1	1.73% (inactive)

SMILES	inhibition
COC(=O)C[C@@H]1CC[C@@H]2[C@H](COc3ccc(NC(=O)Nc4cccc(F)c4)cc3C(=O)N2C)O1	33.6% (inactive)
COc1ccc(NC(=O)CCCC(=O)c2ccccc2)cc1	10.3% (inactive)
C[C@@H]1CN([C@H](C)CO)C(=O)Cc2cc(NC(=O)Nc3ccccc3)ccc2O[C@H]1CN(C)Cc1ccc(Cl)c(Cl)c1	9.7% (inactive)
CO[C@@H]1CN(C)C(=O)c2cc(NC(=O)c3ccc(F)cc3)ccc2OC[C@H](C)N(C(=O)CN(C)C)C[C@H]1C	1.32% (inactive)
N#C[C@@H]1[C@@H](c2ccc(C#Cc3cccc(F)c3)cc2)[C@@H](CO)N1C(=O)C1CCC1	-10% (inactive)
CCC(=O)Nc1ccc2c(c1)C(=O)N(C)[C@H]1CC[C@H](CC(=O)NC3Cc4ccccc4C3)O[C@H]1CO2	4.71% (inactive)
N#Cc1ccc(-c2ccc([C@H]3[C@H](CO)N4C(=O)CN(C(=O)Cc5ccccc5)C[C@@H]34)cc2)cc1	-6.19% (inactive)
Cc1ccc(CS(=O)(=O)c2ncc(Cl)c(C(=O)Nc3nnc(C)s3)n2)cc1	67.7% (active)
COc1ccc2c3c(n(C)c2c1)[C@@H](CO)N(C)CC31CN(S(=O)(=O)c2cccs2)C1	3.63% (inactive)
CCCN(C)C[C@@H]1OCc2cnnn2CCCC(=O)N([C@H](C)CO)C[C@@H]1C	0.738% (inactive)
CCCNC(=O)N1[C@@H]2Cn3c(ccc(-c4ccc(OC)cc4)c3=O)[C@H]1[C@@H](C(=O)NC1CCC1)[C@@H]2CO	0.758% (inactive)
CN(C)C(=O)[C@@H]1[C@@H](CO)[C@@H]2Cn3c(ccc(-c4ccncc4)c3=O)[C@H]1N2C(=O)NC1CCCC1	-5.42% (inactive)
CC(=O)N(C)C[C@@H]1Oc2ncc(C#Cc3ccc(F)cc3)cc2C(=O)N([C@H](C)CO)C[C@@H]1C	-7.39% (inactive)
O=C(C1CCCC1)N1CC(=O)N2[C@H](CO)[C@H](c3ccc(Br)cc3)[C@H]2C1	-4.8% (inactive)
COc1cccc(S(=O)(=O)N2C[C@@H](O)COC[C@@H]3O[C@H](CC(=O)N4CCN(C)CC4)CC[C@H]32)c1	2.56% (inactive)
Cn1cnc(S(=O)(=O)N[C@H]2C=C[C@H](CC(=O)NCC3CCCCC3)O[C@@H]2CO)c1	-0.245% (inactive)
CO[C@@H]1CN(C)C(=O)c2cc(NC(=O)C3CC3)ccc2OC[C@@H](C)N(C(=O)c2ccncc2)C[C@H]1C	2.15% (inactive)
C[C@H]1CCCCO[C@@H](CN(C)Cc2ccc(C(F)(F)F)cc2)[C@@H](C)CN([C@@H](C)CO)C(=O)c2cc(NC(=O)Nc3ccccc3)ccc2O1	19.3% (inactive)
C[C@H](CO)N1C[C@H](C)[C@@H](CN(C)S(=O)(=O)c2ccc([N+](=O)[O-])cc2)OCc2ccccc2-c2c(n(C)c3ccccc23)C1=O	14.6% (inactive)
CC(NC(=S)Nc1ccc(OC(F)F)cc1)c1ccc(F)cc1 (centres undefined)	0.035% (inactive)
CCS(=O)(=O)Nc1ccc2c(c1)C(=O)N(C)[C@H]1CC[C@H](CC(=O)Nc3ccccc3)O[C@@H]1CO2	-5.08% (inactive)
Cc1ccc(S(=O)(=O)Nc2ccc3c(c2)C(=O)N([C@@H](C)CO)C[C@@H](C)[C@@H](CN(C)Cc2ccc(C(=O)Nc4ccccc4N)cc2)O3)cc1	51.7% (active)
CO[C@@H]1CN(C)C(=O)c2cc(NC(=O)C3CC3)ccc2OC[C@H](C)N(CC2CC2)C[C@H]1C	-3.56% (inactive)

— PubChem BioAssay AID651661 (Broad Institute, 2012)
